Screens as filed in PubChem BioAssay.
IDE exosite inh: displaces the probe from the exo-site of human IDE. purified IDE, FL-6b probe fluorescence polarization; hits give low values. z-score at 20 µM. actives 6.3% (n = 17,000). AID 1259349;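 active means z-score of -3 or lower, meaning strong loss of probe binding signal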;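 further: His-tagged human IDE residues 42-1019 made in E. coli with 30 nM FL-6b probe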
* = called active by the depositor. Only a selection was taken, and hits are over-represented in it overall.

SMILES | IDE exosite inh
CCCNC(=O)N1CC(=O)N2[C@@H](CO)[C@H](c3ccc(C#Cc4cccc(F)c4)cc3)[C@@H]2C1 | -9.2*
O=C(Cc1ccccn1)N1CC(=O)N2[C@@H](CO)[C@H](c3ccc(-c4ccc(F)cc4)cc3)[C@@H]2C1 | 1.4
O=C1CN(S(=O)(=O)Cc2ccccc2)C[C@H]2[C@@H](c3ccc(C#Cc4cccnc4)cc3)[C@H](CO)N12 | 0.3
CNC[C@@H]1Oc2ccc(N)cc2CC(=O)N([C@H](C)CO)C[C@H]1C | 0.8
O=C1CN(S(=O)(=O)Cc2ccccc2)C[C@@H]2[C@@H](c3ccc(C#Cc4ccccc4)cc3)[C@H](CO)N12 | -0.81
C[C@H]1CCCCO[C@@H](CN(C)CC2CC2)[C@@H](C)CN([C@@H](C)CO)C(=O)c2cc(NC(=O)c3ccccc3)ccc2O1 | -1
COc1cccc(CN2[C@@H]3CNC[C@H]2C3c2ccc(-c3ccncc3)cc2)c1 (stereo not given in full) | 5.3
O=C(c1ccncc1)N1CCCCN2[C@H](CO)[C@@H](c3ccc(-c4ccccc4)cc3)[C@@H]2C1 | 0.82
COc1ccc(-c2ccc([C@@H]3[C@@H](CO)N(C(=O)C4CCCC4)[C@H]3C#N)cc2)cc1 | 1.3
COc1ccc2c3c(n(C)c2c1)[C@@H](CO)N(Cc1ccc(Cl)cc1)CC31CN(C(=O)NC(C)C)C1 | 0.21
COc1ccc(C#Cc2ccc([C@H]3[C@H](CO)N4CCCCN(S(=O)(=O)c5ccccc5)C[C@@H]34)cc2)cc1 | 4.7
O=C(c1ccc(F)cc1)N1CCCCN2[C@H](CO)[C@H](c3ccc(/C=C/c4ccccc4)cc3)[C@@H]2C1 | 6.9
N#Cc1ccc(-c2ccc([C@@H]3[C@H]4CN(C(=O)Nc5ccc(F)cc5)CCCCN4[C@H]3CO)cc2)cc1 | -0.62
Cc1ccccc1-c1ccc([C@H]2[C@H](CO)N3C(=O)CN(C(=O)c4ccc(F)cc4)C[C@@H]23)cc1 | -16*
O=C(C1CCC1)N1CC(=O)N2[C@H](CO)[C@@H](c3ccc(C#Cc4cccc(F)c4)cc3)[C@@H]2C1 | -4.4*
CN(C)CC#Cc1ccc([C@@H]2[C@@H](CO)N3CCCCN(C(=O)C4CCC4)C[C@H]23)cc1 | 0.61
O=C1CN(Cc2ccccc2)C[C@H]2[C@@H](c3ccc(-c4cccnc4)cc3)[C@H](CO)N12 | 1.3
O=C(c1cccnc1)N1CCCCN2[C@@H](CO)[C@H](c3ccc(C#Cc4cccnc4)cc3)[C@@H]2C1 | 0.61
COc1cccc(-c2ccc([C@H]3[C@H]4CN(C(=O)C5CCOCC5)CC(=O)N4[C@H]3CO)cc2)c1 | -0.85
C[C@@H]1CCCCO[C@H](CN(C)S(=O)(=O)c2ccc(F)cc2)[C@H](C)CN([C@@H](C)CO)C(=O)c2cc(N(C)C)ccc2O1 | -0.76
Cc1ccccc1S(=O)(=O)Nc1ccc2c(c1)C(=O)N(C)[C@@H]1CC[C@H](CC(=O)O)O[C@@H]1CO2 | -1.1
COc1cccc(-c2ccc([C@@H]3[C@@H](C#N)N(C(=O)Cc4ccccc4)[C@@H]3CO)cc2)c1 | -5.3*
N#C[C@@H]1[C@H](c2ccccc2-c2cccc(F)c2)[C@H](CO)N1C(=O)C1CC1 | 0.092
CCC(=O)N1CCCCN2[C@@H](CO)[C@@H](c3ccc(C#Cc4cccnc4)cc3)[C@@H]2C1 | -3.1*
O=C(c1cccnc1)N1CC(=O)N2[C@H](C1)[C@H](c1ccc(C#CCC3CCCC3)cc1)[C@@H]2CO | 0.87
SMILES | IDE exosite inh
O=C(c1ccc2c(c1)OCO2)N1C[C@@H]2N[C@H](C1)C2c1ccc(/C=C/c2ccccc2)cc1 (stereo not given in full) | -0.41
CN(C)C(=O)c1cccc(-c2ccc(C3[C@H]4CNC[C@@H]3N4C(=O)Nc3cccc(Cl)c3)cc2)c1 (stereo not given in full) | -0.24
COCC(=O)N1CC(=O)N2[C@H](CO)[C@@H](c3ccc(C#CCc4ccccc4)cc3)[C@@H]2C1 | -3
CCS(=O)(=O)N1CC2(CN(Cc3cccc(Cl)c3)[C@H](CO)c3c2c2ccc(OC)cc2n3C)C1 | 0.35
Cc1ccc(-c2ccc([C@H]3[C@@H](CO)N4CCCCN(C(=O)c5ccncc5)C[C@@H]34)cc2)cc1 | 0.15
COc1ccc(-c2ccc([C@H]3[C@@H](C#N)N(C(=O)C4CC4)[C@@H]3CO)cc2)cc1 | 0.4
CN1C(=O)c2cc(NC(=O)c3cccc(C(F)(F)F)c3)ccc2OC[C@@H]2O[C@@H](CC(=O)NCCN3CCCC3)CC[C@@H]21 | -0.35
COc1ccc(C#Cc2ccc([C@@H]3[C@H]4CN(S(=O)(=O)c5ccccc5)CCCCN4[C@H]3CO)cc2)cc1 | -0.32
COCC(=O)N1C[C@@H](C)[C@@H](OC)CN(C)C(=O)c2ccc(NC(=O)Nc3cccc(F)c3)cc2OC[C@@H]1C | 1.1
COCC(=O)N1[C@H](C#N)[C@H](c2ccccc2C2=CCCCC2)[C@H]1CO | 0.89
O=C(NC1CCCC1)N1CC(=O)N2[C@H](CO)[C@@H](c3ccc(-c4cccnc4)cc3)[C@@H]2C1 | -12*
CCCC#Cc1ccc([C@@H]2[C@@H](CO)N3CCCCN(S(=O)(=O)CC)C[C@@H]23)cc1 | -2.1
O=C(O)C[C@H]1C[C@H]2c3cc(NC(=O)Cc4ccncc4)ccc3O[C@H]2[C@H](CO)O1 | -0.24
